Laboratory results from PubChem BioAssay AID504467 (National Center for Advancing Translational Sciences (NCATS), 2011).
About 7,700 (2.3%) of roughly 330,000 compounds were called active. Another 26% or so got no clear call; they are omitted. For the sample, actives were picked, then their nearest neighbours and some compounds at random. Values without a mark were called inactive. Calls come from the whole dose curve; as a rule, active = well fitted inhibition curve with a large enough effect; inconclusive = small, poorly fitted or top-dose-only effect, or effect the other way; inactive = flat fitted curve, though single readings scatter.

assay: qHTS screen for small molecules that inhibit ELG1-dependent DNA repair in human embryonic kidney (HEK293T) cells expressing luciferase-tagged ELG1; settings: HEK293T ELG1-luciferase reporter, luminescence, 16 h, DNA damage induced by 5-fluorouridine; series mostly up to 46.1 µM; activity change, negative = inhibition: at the top concentration; note: nearly all actives have a fitted effect of over 55% in size
Procedure, shortened: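 Quantitative HTS, concentration-response format. 2,000 cells/well co-treated with 5-fluorouridine and compound, 16 hr in 5% CO2 at 37 °C; ONE-Glo luminescence read after 30 min.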
% is set by controls: 0 for no effect and ±100 for the full control effect; potency is the fitted concentration of half-maximal effect.

Compound | activity change, negative = inhibition | Potency
CCn1c(NCCc2ccc(OC)c(OC)c2)nc2c1c(=O)n(C)c(=O)n2C | – | 11.6 µM (active)
Cc1onc(-c2c(F)cccc2Cl)c1C(=O)OCC(=O)N1C(C)CCCC1C (stereo unspecified) | -14.7% | –
COc1ccc(Nc2cc(C)nc(-n3nc(C)cc3C)n2)cc1 | 9.95% | –
CCS(=O)(=O)c1ccc2oc(SCC(=O)N3c4ccccc4CC3C)nc2c1 (stereo unspecified) | – | 23.1 µM (active)
CN(C)S(=O)(=O)c1ccc(N2CCCC2)c(C(=O)Nc2ccc(Br)cc2F)c1 | -7.6% | –
Cc1[nH]c2ccccc2c1C(=O)COC(=O)C(C)C | 13.3% | –
CCOC(=O)N1CCN(C(=O)c2ccccc2SCC(=O)NCC2CCCCC2)CC1 | -0.248% | –
CN1CCN(Cc2nc3c(c(=O)n(C)c(=O)n3C)n2Cc2cccc3ccccc23)CC1 | -2.34% | –
Cc1c(NC(=O)C(C)OC(=O)c2ccccc2O)c(=O)n(-c2ccccc2)n1C (stereo unspecified) | 22.8% | –
C=CCC[C@@H](Cc1ccc(F)cc1)C(=O)O[C@H](CNC(=O)[C@H](CC=C)CC(=O)N(CCO)Cc1ccccc1)c1ccccc1 | – | 20.6 µM (active)
CN(c1ccccc1)S(=O)(=O)c1ccc(Cl)c(C(=O)OCC(N)=O)c1 | -2.61% | –
CCc1ccc(NC(=O)CN2C(=O)COc3ccc(S(=O)(=O)N4CCCC4)cc32)cc1 | 1.71% | –
Cc1ccc(C(=O)COC(=O)CCN2C(=O)C3C4CCC(C4)C3C2=O)cc1C (stereo unspecified) | -2.83% | –
CCC(C)(C)n1nnnc1C(c1cccs1)N1CCN(Cc2ccccc2)CC1 (stereo unspecified) | -3.91% | –
COc1ccc(NC(=O)CCS(=O)(=O)c2cc3c(cc2Cl)NC(=O)CO3)cc1OC | 16.1% | –
CC1CCN(C(=O)c2cccc(S(=O)(=O)N3CCCc4ccccc43)c2)CC1 | 16% | –
O=C(COC(=O)c1c2c(nc3ccccc13)CCCC2)c1ccc(Br)s1 | -29.1% | –
NC(=O)c1ccc(NC(=O)COC(=O)c2c3c(nc4ccccc24)/C(=C\c2ccc4c(c2)OCO4)CCC3)cc1 | – | 20.6 µM (active)
Cc1cccc(NC(=O)Nc2ccc(OCc3ccccc3)cc2)n1 | 14.9% | –
Cc1cccc(NC(=O)N(Cc2cc3cc(C)cc(C)c3[nH]c2=O)CC2COCCO2)c1 (stereo unspecified) | – | 11.6 µM (active)
COc1ccc(C(C(=O)NC2CCCC2)N(CCCO)C(=O)Cn2nnc(-c3ccc(C)o3)n2)cc1 (stereo unspecified) | 9.12% | –
CCN(CC(=O)NCCc1ccccc1)S(=O)(=O)c1ccccc1 | 6.38% | –
COc1cc([N+](=O)[O-])ccc1NC(=S)N1CCN(c2ccccn2)CC1 | -8.41% | –
CC1Cc2ccccc2N1S(=O)(=O)c1cccc(C(=O)NCC(c2ccco2)N2CCCC2)c1 (stereo unspecified) | 1.24% | –
COc1ccc2oc(C(=O)N(CC(C)C)C3CCS(=O)(=O)C3)c(C)c2c1 (stereo unspecified) | 2.82% | –
Cc1ccc(C(=O)CN2C(=O)NC3(CCOc4ccccc43)C2=O)s1 (stereo unspecified) | 17.1% | –
